# Screening results as filed in PubChem BioAssay.
# MARV entry inh: Marburg virus entry inhibition; Potency, µM (titrated, usually from 37.8 µM), inactives show top-dose activity change, negative = inhibition, most hits filed as inhibitors; Marburg virus pseudotyped entry inhibition, cell reporter; 300,000 tested, 1.8% active; AID 540276; calls by dose curve; tested in HEK293 cells; note: potency is the fitted concentration of half-maximal effect; % is set by controls: 0 for no effect and ±100 for the full control effect
# LASV entry inh: Lassa virus entry inhibition | Lassa virus pseudotype entry inhibition, cell reporter | Potency, µM (highest dose often 37.9 µM), for the others: at the top dose activity change, negative = inhibition, usual class: inhibitors | 300,000 tested, 1.2% active | AID 540256; calls by dose curve; tested in HEK293 cells; note: potency is the fitted concentration of half-maximal effect; % is set by controls: 0 for no effect and ±100 for the full control effect; nearly all actives have a fitted effect of over 50% in size
# HCMV inh: blocks human cytomegalovirus replication; AID 1259415; 410,000 tested, 4.5% active; activity change, negative = inhibition, % at 57.5 µM; HFF cells, HCMV-luciferase reporter, 72 h; hits give low values; in the data active = activity change below about -60%; inconclusive = no clear call, values can overlap the other calls; inactive = above about -39%; note: % is set by controls: 0 for no effect and ±100 for the full control effect
#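 Two-dose cell screen: HFF monolayers treated with compounds and infected with luciferase-expressing HCMV at 1 PFU/cell, 72 h at 37C, then lysed for luciferase measurement.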
# HCV inhibitor: HCV inhibition | Huh7.5.1 HCVcc-Cre infection, luciferase reporter, 44 h | Potency, µM (highest dose often 41.8 µM), without a hit: top-dose activity change, negative = inhibition, actives largely listed as inhibitors | 340,000 tested, 3.4% active; active = well fitted inhibition curve with a large enough effect; inconclusive = small, poorly fitted or top-dose-only effect, or another doubt; inactive = no such curve, though single readings can be large or run the other way; note: potency is the fitted concentration of half-maximal effect; % is set by controls: 0 for no effect and ±100 for the full control effect
#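 After 44 h co-culture of compound, cells and HCVcc-Cre (~0.5 moi), substrate is added for 15 min at room temperature and luciferase measured over 15 sec. Cells were seeded at 1,000/well and pre-cultured 4 h.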
# SARS PLpro yeast: inhibitors of SARS-CoV papain-like protease in yeast; S. cerevisiae expressing SARS-CoV PLpro, growth rescue; Potency, µM (top dose mostly 32.9 µM), inactives show at the highest dose activity, positive = growth rescue, actives largely listed as activators; 330,000 tested, 0.19% active; AID 485353; calls by dose curve; note: potency is the fitted concentration of half-maximal effect; 0% is about no effect; nearly all actives have a fitted effect of over 55% in size
# FMDV inh: foot and mouth disease virus antiviral activity | 410,000 tested, 1.2% active | Potency, µM (titrated, usually from 57.9 µM), inactives show top-dose activity change, negative = inhibition, actives largely listed as inhibitors | AID 1159524 | FMDV antiviral cell-based qHTS; calls by dose curve; tested in HEK293T cells; note: read-out not given here; potency is the fitted concentration of half-maximal effect; % is set by controls: 0 for no effect and ±100 for the full control effect; nearly all actives have a fitted effect of over 45% in size
# * = called active by the depositor; ? = inconclusive; · = no result given; ! = not active in a repeat; [ ] = another dose, or the depositor's remark. A selection: hits, their analogues and other compounds. The true share with any hit is near 8%.
SMILES,MARV entry inh,LASV entry inh,HCMV inh,HCV inhibitor,SARS PLpro yeast,FMDV inh
CO/N=C(\c1nonc1N)N1CCN(c2ccc(Cl)cc2[N+](=O)[O-])CC1,?,?,-30,?,-4%,35µM*
COc1ccc(-n2nc(C(=O)N3CCN(c4cccc(C)c4C)CC3)c3c4ccccc4n(C)c3c2=O)cc1Cl,1%[46.1 µM],17%[46.1 µM],10,·,·,-4%
CCOC(=O)C(C(C)=O)c1c(Br)c(O)c(O)c2c(C(=O)c3ccc(C)cc3)coc12 (stereo not given),2.3µM*!,-94%[14.3 µM],-96*,·,8%,-29%
NS(=O)(=O)c1ccc(NC(=O)CN2CCN(S(=O)(=O)/C=C/c3ccccc3)CC2)cc1,-18%[46.1 µM],-1%,-100*,-13%,5%,-2%
O=C(NCc1ccco1)C1CCN(C(=O)c2cc3sccc3n2Cc2ccc(Cl)cc2)CC1,12µM*!,?,·,?,-8%,·
NC(=O)c1cc(S(=O)(=O)NCC2CCC(C(=O)Nc3ccc(Cl)cc3)CC2)cs1 (stereo not given),·,1%[46.1 µM],-8,·,·,-20%
Nc1ncnc(N2CCc3ccccc32)c1[N+](=O)[O-],21%,17%,-83*,-9%,-1%,-16%
CC(CCC(=O)OC[C@H]1O[C@H](C#Cc2ccccc2)C=C[C@H]1Oc1ccc(C)cc1)=NO[C@@H](C)c1cn([C@H](CO)Cc2ccccc2)nn1,9%[14.2 µM],?,·,·,·,·
CC1(C)CC2CC(C)(CN2/C=N/c2sc3c(c2C#N)CC(C)(C)NC3(C)C)C1 (stereo not given),?,?,-88*,?,0%,0%
Cc1ccc2nc3c(cc(C(N)=S)c(=N)n3CCCOC(C)C)c(=O)n2c1,-28%,-2%,-19,25µM*,-2%,12%
O=C(Nc1ccc(Cl)c(C(F)(F)F)c1)C(Cc1ccccc1)NS(=O)(=O)c1ccc(Br)s1 (stereo not given),-3%[46.1 µM],6%[46.1 µM],-9,·,·,-12%
COc1cc2c(cc1NC(=O)COc1ccc(Cl)cc1)oc1ccccc12,22%[46.1 µM],12%[46.1 µM],-3,·,·,-27%
N#Cc1c(N)nc2c(c1-c1cccnc1)CCCCC2,6%,?,-62*,-16%,?,-26%
COc1ccc(C)cc1NC(=O)CCS(=O)(=O)c1cc2c3c(c1)CCN3C(=O)CC2,·,9%[46.1 µM],12,·,·,-10%
Cc1ccc(S(=O)(=O)NCc2ccc(C(=O)NCCN(Cc3ccccc3)C(C)C)cc2)cc1,11µM*,-29%[46.1 µM],?,?,0%,0%
CCCCn1c(=O)[nH]c(=O)c2c1nc(-c1ccc(C)c([N+](=O)[O-])c1)n2CC,?,?,66,?,-3%,-22%
Cc1cc(-n2c(C)nc3ccccc3c2=O)ccc1NC(=O)c1cccc([N+](=O)[O-])c1,·,15%[46.1 µM],-16,·,·,-25%
COc1ccccc1NC(=O)CN1CCN(CC(=O)Nc2ccc(F)cc2)CC1,-19%,2%,15,?,3%,-12%
CSc1nc(C)c2c(n1)N(c1cccc(C)c1)CC2,1%,-2%,-26,10µM*,-14%,-17%
CC(=O)OC[C@H]1O[C@H](CC=NO[C@H](C)c2cn([C@H](CO)Cc3ccccc3)nn2)C=C[C@@H]1OC(C)=O,13%[14.2 µM],-21%[14.3 µM],·,·,·,·
CCOc1ccc(Nc2cc(C)nc3nncn23)cc1,3%[46.1 µM],3%[46.1 µM],-25,·,·,4%
COc1ccc(CCNC(=O)c2cc(=O)c3cc(C)c(C)cc3o2)cc1OC,7%[46.1 µM],?,-10,·,·,-15%
Cc1c(C(=O)NCCc2ccncc2)cnn1-c1nccc(-c2ccccc2C(F)(F)F)n1,·,·,·,·,·,-20%
Cc1ccc(-c2csc(NC(=O)C3CSC4(C)CCC(=O)N34)n2)cc1 (stereo not given),0%,-3%,-11,5%,8%,1%
CC(C(c1ccc2c(c1)OCO2)c1c(N)n(C)c(=O)n(C)c1=O)[N+](=O)[O-] (stereo not given),·,·,-63*,-3%,·,-15%
COCCN=C1N[C@@H](c2ccccc2)C(C(=O)OC)=C(C)N1Cc1ccccc1,·,·,13,12%,5%,-16%
COc1ccc(/C=N/NS(=O)(=O)c2ccccc2)cc1OC,·,·,-23,?,2%,-15%
COc1ccc(OC)c(NC(=O)Cn2cc(C#N)c3cc(Br)ccc32)c1,-26%,-11%,-66*,?,-5%,?
COc1ccc(S(=O)(=O)c2c(C(=O)c3ccc(C)c(C)c3)cnc3ccc(F)cc23)cc1,?,·,-39,·,·,?
